Test results from PubChem BioAssay AID602124 (The Scripps Research Institute Molecular Screening Center, 2011).
About 630 (48%) of roughly 1,300 compounds were called active. No stated cut-off is given here; in the data, active means inhibition above about 6.5%; inactive means the rest. So high a share suggests a set chosen from earlier hits. These entries were drawn from the full list.

Biological target: Tyrosine-protein kinase ABL1 (Homo sapiens) + Ras and Rab interactor 1 (Homo sapiens) (UniProt P00519+Q13671)
Assay: Rin1-Abl binding inhibitor retest, confirmation, biochemical, TR-FRET (AID 602124)
Details: purified proteins, at 7.35 µM, active compounds read high

Chain of Tyrosine-protein kinase ABL1 (Homo sapiens) + Ras and Rab interactor 1 (Homo sapiens) (P00519 whole entry, looked up): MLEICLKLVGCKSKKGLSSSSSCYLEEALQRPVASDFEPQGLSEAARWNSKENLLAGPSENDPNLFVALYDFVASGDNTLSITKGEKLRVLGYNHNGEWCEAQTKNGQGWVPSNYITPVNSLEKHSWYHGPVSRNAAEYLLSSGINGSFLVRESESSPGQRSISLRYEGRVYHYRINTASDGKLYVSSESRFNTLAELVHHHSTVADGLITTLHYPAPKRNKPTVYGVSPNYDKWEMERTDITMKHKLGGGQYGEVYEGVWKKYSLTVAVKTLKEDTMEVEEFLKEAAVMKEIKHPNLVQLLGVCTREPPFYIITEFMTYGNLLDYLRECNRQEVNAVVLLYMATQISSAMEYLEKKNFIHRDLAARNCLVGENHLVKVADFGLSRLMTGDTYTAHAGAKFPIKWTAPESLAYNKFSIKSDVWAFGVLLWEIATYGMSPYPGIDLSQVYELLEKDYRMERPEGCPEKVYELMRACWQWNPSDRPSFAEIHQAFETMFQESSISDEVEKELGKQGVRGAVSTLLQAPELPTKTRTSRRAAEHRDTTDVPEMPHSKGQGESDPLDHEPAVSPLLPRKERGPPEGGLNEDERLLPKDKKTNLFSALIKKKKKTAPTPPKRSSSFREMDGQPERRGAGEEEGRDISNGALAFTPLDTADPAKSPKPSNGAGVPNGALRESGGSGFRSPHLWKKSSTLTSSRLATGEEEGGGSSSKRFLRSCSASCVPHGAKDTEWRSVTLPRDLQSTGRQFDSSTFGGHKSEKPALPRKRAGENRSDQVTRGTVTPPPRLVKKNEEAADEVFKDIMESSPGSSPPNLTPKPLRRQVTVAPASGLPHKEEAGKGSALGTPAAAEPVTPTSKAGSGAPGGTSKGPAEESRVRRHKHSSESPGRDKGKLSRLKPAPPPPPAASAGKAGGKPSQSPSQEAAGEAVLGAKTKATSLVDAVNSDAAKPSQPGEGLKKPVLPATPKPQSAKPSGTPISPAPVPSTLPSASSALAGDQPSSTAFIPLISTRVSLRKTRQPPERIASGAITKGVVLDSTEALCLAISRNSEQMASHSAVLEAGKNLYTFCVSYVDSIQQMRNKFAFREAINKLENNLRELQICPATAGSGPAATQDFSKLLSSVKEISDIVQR
Chain of Tyrosine-protein kinase ABL1 (Homo sapiens) + Ras and Rab interactor 1 (Homo sapiens) (Q13671 whole entry, looked up): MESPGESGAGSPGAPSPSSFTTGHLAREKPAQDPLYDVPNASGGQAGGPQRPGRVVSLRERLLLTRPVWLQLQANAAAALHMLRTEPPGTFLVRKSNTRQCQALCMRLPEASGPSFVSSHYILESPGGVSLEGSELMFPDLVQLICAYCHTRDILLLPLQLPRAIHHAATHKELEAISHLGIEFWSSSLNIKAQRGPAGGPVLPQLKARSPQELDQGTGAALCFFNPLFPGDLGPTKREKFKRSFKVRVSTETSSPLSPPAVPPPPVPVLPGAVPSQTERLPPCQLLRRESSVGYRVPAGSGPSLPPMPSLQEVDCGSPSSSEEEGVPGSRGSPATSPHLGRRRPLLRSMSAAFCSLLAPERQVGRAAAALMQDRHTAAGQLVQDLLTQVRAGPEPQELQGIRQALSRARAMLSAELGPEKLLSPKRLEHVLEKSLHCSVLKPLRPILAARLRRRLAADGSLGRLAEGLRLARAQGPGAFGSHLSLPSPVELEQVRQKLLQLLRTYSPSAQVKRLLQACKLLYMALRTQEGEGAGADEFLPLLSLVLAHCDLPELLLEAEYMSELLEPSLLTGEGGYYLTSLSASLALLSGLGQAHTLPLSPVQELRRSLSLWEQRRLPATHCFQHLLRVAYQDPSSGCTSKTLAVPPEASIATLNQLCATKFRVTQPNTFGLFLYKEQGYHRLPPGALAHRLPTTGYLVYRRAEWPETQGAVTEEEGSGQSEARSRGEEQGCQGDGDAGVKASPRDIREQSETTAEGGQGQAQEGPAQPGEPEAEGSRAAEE

inhibition, inactive:
O=C(c1cn(-c2ccccc2)nc1-c1cc2ccccc2oc1=O)N1CCOCC1 -4.12%
COCCNC(=O)Nc1ccc2nc(-c3ccco3)c(-c3ccco3)nc2c1 5.72%
OC[C@@H]1CN(Cc2ccc(Cl)cc2)C[C@H](n2cnc3c(NCc4ccncc4)ncnc32)O1 2.98%
CC(=O)Nc1ccc(CN2CCC(Oc3ccc(C(=O)N4CCCC4)cc3)CC2)cc1 3.99%
CCOC(=O)N1CCC(c2cc(=O)n(-c3ccccc3)[nH]2)CC1 -2.37%
O=c1cc(CO)oc(CN2CCC(Cc3ccccc3)CC2)c1O -3.76%
O=C(COc1ccc(S(=O)(=O)NCCc2ccccc2)cc1)N1CCCC1 -1.2%
Cc1cc(NC(=O)CSCC(=O)NC(C)c2ccccc2)no1 (centres undefined) 0.39%
O=C(CNCc1ccco1)Nc1cc(S(=O)(=O)N2CCOCC2)ccc1N1CCCC1 -1.42%
COc1cc(C(=S)N2CCOCC2)ccc1O -2.83%
O=C(Nc1ccc(OC(F)(F)F)cc1)c1ccc2c(c1)no[n+]2[O-] -0.65%
CCOc1ccc(-n2c(SCC(=O)NC3CCS(=O)(=O)C3)nnc2-c2cccnc2)cc1 (centres undefined) 3.68%
CCc1ccc(CN(C)C(C)C(=O)Nc2ccc(S(=O)(=O)N3CCCC3)cc2)cc1 (centres undefined) -1.11%
CCOC(=O)CN(C(=O)COc1nc(C)cc(C)c1C#N)c1ccc(Cl)cc1 0.28%
Cc1cc2ccccc2n1CCNC(=O)COc1ccc2ccccc2c1 0.15%

inhibition, active:
CC(OC(=O)c1ccccc1NCCO)C(=O)Nc1ccnn1C(C)C (centres undefined) 53.2%
CN(Cc1c(F)cccc1Cl)C(=O)CNC(=O)c1ccc2c(c1)OCO2 45.8%
COC(=O)c1ccc(COC(=O)C2CCN(S(=O)(=O)c3c(Cl)cccc3Cl)CC2)o1 16.6%
CCOC(=O)N1CCN(C(=O)C2CCN(c3ncnc4c3sc3cccc(F)c34)CC2)CC1 28.5%
Oc1cccc2cc(-c3ccncc3)cnc12 20.6%
Cc1ccccc1C(=O)N1CCC(C(=O)Nc2ccc(S(=O)(=O)N(C)C(C)C)cc2)CC1 9.43%
NC1=CC(=O)C(=O)c2cccnc21 19.5%
CC(=O)NC(c1cccs1)c1cc(Br)c2cccnc2c1O (centres undefined) 15.9%
Cc1ccccc1CN1C[C@@H]2C[C@@H](c3ccc4nsnc4c3)N3CCC[C@@]23C1=O 22%
